From the supplement of paper PMC3334620
Whole data set: some 33,000 sequences, median “E-score (-0.5 to 0.5)” near -0.036, cut for the highest 2% near 0.37. Many of the other results were omitted from the sample, so the highest values are more common in it than they were.

target: T1, Yer064c (UniProt P40041); test: PBM E-score (8-mer binding enrichment) (E-score (-0.5 to 0.5)); higher = stronger / more preferred TF binding; details: protein concentration: 200 nM; construct: GST-full length
T1 sequence: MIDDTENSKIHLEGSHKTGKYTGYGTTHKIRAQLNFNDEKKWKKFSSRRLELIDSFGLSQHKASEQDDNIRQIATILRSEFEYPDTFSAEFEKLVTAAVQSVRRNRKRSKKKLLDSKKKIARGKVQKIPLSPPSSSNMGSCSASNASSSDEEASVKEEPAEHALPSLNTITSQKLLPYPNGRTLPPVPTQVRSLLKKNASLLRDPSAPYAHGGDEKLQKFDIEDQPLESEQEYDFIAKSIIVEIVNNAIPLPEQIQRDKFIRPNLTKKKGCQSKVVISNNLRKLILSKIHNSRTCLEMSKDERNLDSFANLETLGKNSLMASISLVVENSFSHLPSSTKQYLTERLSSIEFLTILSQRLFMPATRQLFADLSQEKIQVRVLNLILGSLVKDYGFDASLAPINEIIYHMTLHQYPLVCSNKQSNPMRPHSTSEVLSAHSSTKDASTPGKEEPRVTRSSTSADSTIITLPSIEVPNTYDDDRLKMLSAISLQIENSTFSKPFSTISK
Outline: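 Using PURExpress in vitro transcription/translation, GST-tagged yeast transcription factors were made in full-length or DNA-binding-domain form. These were applied at about 100-200 nM to double-stranded universal all-10-mer Agilent arrays, and bound protein was detected with fluorescent anti-GST. Scans were normalised with masliner before the Universal PBM Analysis Suite assigned E-scores to ungapped eight-base words pooled with their reverse complements.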

Row | Sequence | PBM E-score
1 | ATGTATTA | 0.0655
2 | GACTCCCC | 0.405
3 | AGTGACCC | -0.0592
4 | CCTATGAC | 0.235
5 | AAAGACCA | -0.029
6 | ATGAGCCA | 0.396
7 | AAGATGCC | -0.214
8 | CGCTGCTA | -0.211
9 | AGGTAACG | -0.0878
10 | TCGAATAA | -0.00971
11 | GTTTTGGA | 0.197
12 | GACTACGA | 0.413
13 | AATTCCCC | -0.128
14 | GGTCATAC | 0.123
15 | AGTCAAAA | 0.408
16 | ATTAGTTG | 0.118
17 | AACTCACG | 0.211
18 | AATGCACA | -0.0113
19 | CTAGTCAG | 0.418
20 | CGTCATCC | -0.131
21 | ACGATTAA | 0.26
22 | CAAGCCAG | -0.139
23 | GAGCAATC | 0.146
24 | GAAGACTA | 0.444

Row | Sequence | PBM E-score
25 | ATTAGTCC | 0.373
26 | CGAGAATA | -0.0825
27 | ATAATCAT | 0.45
28 | ACCGATCT | -0.255
29 | CACTAAAC | 0.108
30 | CGAATCAG | 0.384
31 | AACTAAAA | 0.0564
32 | ATCATACA | 0.236
33 | AGCCACTC | 0.0575
34 | TAGGACTA | 0.357
35 | AATAGGAG | -0.113
36 | ACTAAGTC | 0.376
37 | CGAGAGTA | 0.0908
38 | ACCCTAGA | -0.0589
39 | AGAGAACT | -0.0782
40 | GAGACTTA | 0.24
41 | AATTACCT | 0.0151
42 | ACATAGTG | 0.0787
43 | ATGAGTAC | 0.415
44 | AGTCATCC | 0.49
45 | TAGTCGCA | 0.412
46 | AATCATCA | 0.463
47 | GAGAGGGC | -0.203
48 | AAGCATTG | -0.159

Row | Sequence | PBM E-score
49 | CCTCATCG | -0.207
50 | CCGACAGC | -0.394
51 | ATACTCAA | 0.239
52 | CGTCAACC | -0.225
53 | CGCGAGTC | 0.405
54 | CAGTCAGA | 0.361
55 | CGATAGCC | -0.0746
56 | AGCAGAAA | -0.0226
57 | GAGCCATC | 0.342
58 | ACTCGTAT | 0.107
59 | AACTCTGA | 0.186
60 | CCAGAATC | 0.0913
61 | GGAGTCAC | 0.485
62 | AGTCTTTC | 0.372
63 | AGCGATCA | -0.0759
64 | AAGAGCCC | -0.196
65 | TGCGGACA | -0.121
66 | AAGGCAGG | -0.192
67 | AGGACTAT | 0.31
68 | CTTGACCC | -0.164
69 | CCAGATCA | 0.058
70 | AAGGGTGT | -0.00845
71 | ATAGCTGC | 0.00331
72 | CTAATCAA | 0.264

Row | Sequence | PBM E-score
73 | CATGATAA | 0.12
74 | AACTCTCC | -0.159
75 | GAGTCAGC | 0.48
76 | AGACTAAC | 0.413
77 | CATGAGTC | 0.481
78 | CGACTCAA | 0.474
79 | TCGCTCCA | -0.0823
80 | GGAATTCA | -0.0346
81 | AGGTCATC | 0.18
82 | ACCCTGCC | -0.154
83 | GCCCCCAC | -0.265
84 | ATAAGTCA | 0.438
85 | ATTCGCGA | 0.122
86 | GAACCAGA | 0.0172
87 | GAGTACCA | 0.252
88 | CATCACAC | 0.0825
89 | ACCCCTTA | -0.00226
90 | CGTGCACG | 0.0709
91 | ATCGATGC | -0.198
92 | CGGGAGTC | 0.413
93 | CTTGACCA | 0.0717
94 | GCTAATCC | -0.145
95 | CGGCCCGA | -0.157
96 | ACACGACC | -0.0158

Row | Sequence | PBM E-score
97 | ACGCCATC | -0.136
98 | CTTGACAA | 0.113
99 | CAAGACTA | 0.329
100 | CATGTCTA | 0.205
101 | CAGTCATC | 0.467
102 | ATTTAGTC | 0.444
103 | AGGAGTCA | 0.486
104 | TCGTCGCA | -0.0159
105 | AACTCGCA | 0.0388
106 | AACGGGAT | -0.185
107 | AATAATCA | 0.382
108 | AAGAGCGC | 0.0664
109 | CGAAGTCC | 0.0182
110 | AGGACTGC | 0.13
111 | ATTTAATA | 0.117
112 | ACGGAGCG | -0.0547
113 | TTAGTGAA | 0.178
114 | GACCTTTA | -0.0143
115 | TAGTCGAA | 0.243
116 | ATCATGAA | 0.266
117 | AGATAGTG | 0.0368
118 | ACGACTTC | 0.324
119 | CTTGAGTC | 0.466
120 | GAAGGATC | -0.0298

Row | Sequence | PBM E-score
121 | AGTGATGA | 0.261
122 | GCCACTCC | -0.128
123 | TGCCAGCA | -0.0413
124 | CAGGATAA | -0.208
125 | ATGTCAGA | -0.0808
126 | GCATATGA | 0.14
127 | ATGCCGTA | -0.0237
128 | CGAGACTA | 0.37
129 | GATTCCGA | 0.276
130 | CGATTCCA | -0.102
131 | CCGCGATA | -0.0471
132 | CACAGATA | -0.0649
133 | CGATCATA | 0.0235
134 | CACTCCAC | 0.0622
135 | ATGTGGAG | 0.0652
136 | CTGCTAGA | 0.00564
137 | ACCAGACT | 0.0775
138 | ACCATACA | -0.0449
139 | GCGAACGC | -0.058
140 | GAATGCTA | -0.277
141 | GCGGACCA | -0.0691
142 | AGACGAAT | 0.00164
143 | ATGACTAG | 0.48
144 | GCCCATCC | -0.0789

Row | Sequence | PBM E-score
145 | AGCCTAGC | -0.166
146 | CGGACTCC | 0.191
147 | CCGTAGTC | 0.394
148 | AGCCATGG | 0.268
149 | CGTAATCA | 0.42
150 | CCGACTCG | 0.296
151 | GTCACAAC | 0.213
152 | AGGGGGAT | -0.373
153 | GACTCATA | 0.477
154 | CGTCACCA | -0.0242
155 | TAAACCAA | -0.0214
156 | CTTTCAAA | 0.0256
157 | AACGACTA | 0.393
158 | CGTCATTC | -0.0565
159 | AGTCACCG | 0.476
160 | TGGACTAA | 0.348
161 | ATAGTTGC | 0.0257
162 | CAGACACG | -0.14
163 | ACACGTGC | -0.0356
164 | AGACTAGC | 0.251
165 | CGGTCACC | -0.0952
166 | AACTCCTA | -0.137
167 | ACTCACTG | 0.374
168 | AGAGTCGG | 0.326

Row | Sequence | PBM E-score
169 | AAGTCATC | 0.471
170 | AATATTGT | 0.0413
171 | AGTCACTG | 0.457
172 | ACTCAACG | 0.288
173 | ATCAATCC | -0.0246
174 | AATACCAG | -0.0862
175 | AACTATGA | 0.237
176 | CTGCATCA | -0.0294
177 | ATCGCCTG | -0.012
178 | AGCGACCA | -0.173
179 | AGTCACAT | 0.469
180 | ATTACTAG | 0.0126
181 | CTGATTAC | 0.375
182 | AGGTGAGC | -0.00638
183 | CAACACAC | 0.0236
184 | AATCGCTC | 0.211
185 | CCGGTGTA | -0.162
186 | AACGAGTC | 0.42
187 | ACCACTCT | -0.0617
188 | ATAATCTC | 0.137
189 | CGTCATTA | -0.0609
190 | GGAATCAC | 0.418
191 | CCGTCGCG | -0.0591
192 | CAGACTTC | -0.103

Row | Sequence | PBM E-score
193 | GGTAGTAA | 0.0578
194 | GGAGACAA | -0.173
195 | CCCCGCTA | -0.209
196 | CCAATCAG | 0.0381
197 | CATGATGA | 0.261
198 | ATACTCAC | 0.312
199 | AAGTGATC | 0.103
200 | CTGAGTTC | 0.104
201 | AGACTGCA | 0.201
202 | GCGAATCA | 0.414
203 | GGGCCGAA | -0.287
204 | ATCGAGTA | 0.138
205 | ATTCAGGG | 0.0298
206 | AAGTCAAT | 0.305
207 | CCTTGGTA | 0.00702
208 | GGTCATGA | 0.255
209 | AGTCATAG | 0.482
210 | AGAAACAG | -0.164
211 | TAAGACAA | -0.0363
212 | CGACTATA | 0.374
213 | CGTCACAC | -0.155
214 | CACACCCA | 0.0764
215 | TAGATGAA | 0.00973
216 | CCATCGGA | -0.00521

Row | Sequence | PBM E-score
217 | GGGAGCCA | -0.00881
218 | AGATTCGC | -0.0217
219 | ATATCATC | -0.113
220 | CTATGGAA | 0.0704
221 | AGACTCAC | 0.457
222 | AAAGTCAT | 0.455
223 | ATCTCTAA | 0.0574
224 | ATCGAGAT | -0.151
225 | GTTGGCAA | -0.14
226 | GCCATTCA | -0.0419
227 | CATCTCGG | 0.181
228 | CGGTCACA | -0.132
229 | AGGCCGCA | -0.226
230 | AATGAGTA | 0.389
231 | CTGCGGTC | -0.245
232 | GGAAGTCC | 0.0559
233 | CTCTCCAC | -0.0601
234 | AGTGACTC | 0.486
235 | AGAATCGC | 0.127
236 | AGAGTCTG | 0.147
237 | CAGACTAA | 0.317
238 | GATAGGCC | -0.339
239 | AATGACGA | 0.0304
240 | AAATAGTC | 0.382

Row | Sequence | PBM E-score
241 | ATTGGTTG | -0.0268
242 | AGTCAACG | 0.443
243 | ACAAGAGT | 0.149
244 | AAGTCCCT | -0.127
245 | GAGTCAGA | 0.472
246 | AGGCATCG | -0.125
247 | CCTGGCAC | -0.304
248 | CGTGAGTA | 0.323
249 | AGCCCCCT | -0.382
250 | ACTAACAC | 0.315
251 | GGGTTTCA | -0.23
252 | ACAGCGAC | 0.00958
253 | CTGAGTGC | -0.0835
254 | ATAGTCTG | 0.177
255 | ATGATTAG | 0.438
256 | CGATTAAA | 0.249
257 | GGTGATAA | -0.111
258 | AAGGAGTA | 0.0121
